VDR inh = Inhibitors of the vitamin D receptor (VDR): qHTS; Vitamin D3 receptor (Homo sapiens), P11473; VDR-SRC2-3 peptide fluorescence polarization, 2 h; Potency, µM, for the others: max response, negative = inhibition, actives largely listed as inhibitors; actives 0.93% (n = 400,000); AID 504847, 2011
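Fluorescence polarization assay measuring small-molecule disruption of VDR binding to the coregulator peptide SRC2-3. Compounds were pin-transferred (23 nl) into the reagent mix and incubated 2 h at room temperature before reading.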
IDH1 R132H inh = qHTS for Inhibitors of mutant isocitrate dehydrogenase 1 (IDH1): qHTS; Isocitrate dehydrogenase [NADP] cytoplasmic (Homo sapiens), O75874; Potency, µM (titrated, usually from 76.6 µM), for inactives: at the highest dose activity change, negative = inhibition, hits mostly inhibitors; IDH1-R132H enzyme, NADPH consumption, diaphorase/resazurin fluorescence; actives 0.093% (n = 390,000); note: nearly all actives have a fitted effect of over 65% in size
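IDH1-R132H (0.5 ug/mL dispensed) in pH 7.5 Tris buffer was preincubated 30 min with compound, then given a substrate mix of 0.016 mM NADPH and 2 mM alpha-KG for 80 min at room temperature; remaining NADPH was read by diaphorase/resazurin fluorescence.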
PLK1 PBD block = qHTS for Inhibitors of PLK1-PDB (polo-like kinase 1 - polo-box domain): Primary Screen | Potency, µM, without a hit: max response, negative = inhibition, most hits filed as inhibitors | Plk1 PBD binding of FITC phosphopeptide, fluorescence polarization | actives 2.8% (n = 360,000) | AID 720504, 2013; note: series mostly up to about 57 µM; nearly all actives have a fitted effect of over 65% in size
Target sequence (P53350 whole entry, looked up, the tested form may be a part): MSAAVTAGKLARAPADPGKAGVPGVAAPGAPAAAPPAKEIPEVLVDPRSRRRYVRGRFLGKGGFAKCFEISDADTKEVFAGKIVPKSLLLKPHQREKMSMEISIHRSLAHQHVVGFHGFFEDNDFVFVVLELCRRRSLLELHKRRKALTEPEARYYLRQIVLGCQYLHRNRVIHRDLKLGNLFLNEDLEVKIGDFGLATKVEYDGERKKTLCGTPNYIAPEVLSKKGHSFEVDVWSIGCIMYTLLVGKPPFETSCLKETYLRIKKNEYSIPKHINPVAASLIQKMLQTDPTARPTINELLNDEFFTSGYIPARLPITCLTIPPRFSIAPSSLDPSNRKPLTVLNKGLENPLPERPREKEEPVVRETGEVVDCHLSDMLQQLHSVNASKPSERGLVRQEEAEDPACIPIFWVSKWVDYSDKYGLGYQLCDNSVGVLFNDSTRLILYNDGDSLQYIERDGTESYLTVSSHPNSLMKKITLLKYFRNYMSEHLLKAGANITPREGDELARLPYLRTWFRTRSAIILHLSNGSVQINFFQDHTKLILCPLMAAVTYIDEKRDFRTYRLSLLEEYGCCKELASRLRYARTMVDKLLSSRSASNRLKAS
TrxR1 inh = qHTS Assay for Inhibitors of Mammalian Selenoprotein Thioredoxin Reductase 1 (TrxR1): qHTS; Thioredoxin reductase 1, cytoplasmic (Rattus norvegicus), O89049; recombinant rTrxR1, NADPH fluorescence consumption, selenite substrate; Potency, µM (highest dose often 114 µM), inactives show top-dose activity change, negative = inhibition, hits mostly inhibitors; actives 1% (n = 390,000); note: nearly all actives have a fitted effect of over 65% in size
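Rat TrxR1 (90 nM in the dispensed reagent) was pre-reduced with 400 uM NADPH for 5 min at room temperature, then incubated with compound for 15 min. After 400 uM selenite was added, NADPH fluorescence (Ex 340/Em 450 nm) was followed for 8 min.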
TrxR1 substrate = qHTS Assay for Substrates of Mammalian Selenoprotein Thioredoxin Reductase 1 (TrxR1): qHTS; actives 0.01% (n = 390,000); Potency, µM (titrated, usually from 114 µM), for the others: top-dose activity change, negative = substrate turnover; Thioredoxin reductase 1, cytoplasmic (Rattus norvegicus), O89049; purified TrxR1 substrate turnover, NADPH consumption readout; note: nearly all actives have a fitted effect of over 50% in size
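Rat TrxR1, dispensed at 90 nM, was prereduced with 400 uM NADPH (final) for 5 min at ~22 deg C, then incubated with compound 15 min before 400 uM selenite. A first-read NADPH fluorescence drop versus no-compound background flagged substrates.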
Sfp inh = qHTS Assay for Inhibitors of Bacillus subtilis Sfp phosphopantetheinyl transferase (PPTase); Biochemical Sfp PPTase activity, qHTS; Potency, µM, inactives show largest response in the series, negative = inhibition, usual class: inhibitors; actives 3.5% (n = 310,000); AID 1490, 2009; 4'-phosphopantetheinyl transferase ffp (Bacillus subtilis), Q9F4F7;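 note: the enzyme is Sfp with the accession as filed and its product quenches rhodamine fluorescence; 0% = enzyme reaction without inhibitor and -100% = no enzyme wells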
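Fluorescence-quenching assay: 15 nM Sfp-PPTase preincubated 15 min at room temperature with compound, then 5 uM rhodamine-CoA and 12.5 uM BHQ-2-labelled YbbR peptide added. Fluorescence (ex 525/em 598 nm) read at start and after 30 min; difference gives rate.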
The depositor's hits bear a star; i = inactive; ? = inconclusive; · = not tested or not shown; [ ] = dose if it differs, or a comment. In the library only some 5.2% were active in any assay of this set; here they are far more common. Calls come from the whole dose curve; as a rule, active = well fitted curve in the direction sought with a large enough effect; inconclusive = small, poorly fitted or top-dose-only effect, or another doubt; inactive = no such curve, though single readings can be large; an effect the other way counts as inactive or inconclusive. Unless noted, % is set by controls: 0 for no effect and ±100 for the full control effect; potency is the fitted concentration of half-maximal effect.

SMILES	VDR inh	IDH1 R132H inh	PLK1 PBD block	TrxR1 inh	TrxR1 substrate	Sfp inh
O=C1C(Cl)=C(NCC2CCCO2)C(=O)N1C1CCCCC1 (stereo not drawn)	-15%	-5%	?	-7%	1%	40µM*
COc1ccccc1NC(=O)CSc1n[nH]c(-c2ccco2)n1	?	-8%	27µM*	14%	0%	·
CC(C)N1CC(C(=O)Nc2ccc(F)c(Cl)c2)CC1=O (stereo not drawn)	-6%	-1%	0%	7%	0%	9%
O=C(COc1ccccc1C(=O)Nc1cccnc1)Nc1ccc(Br)cc1	·	·	·	16%	0%	·
CCOc1ccc(CNC(=O)CSc2c3c(nc4cc(Cl)ccc24)CCCC3)cc1	-2%	16%	·	4%	-2%	·
O=C(O)CC/C(=C\c1ccc(N2CCCC2)c([N+](=O)[O-])c1)c1nc2ccccc2s1	?	-3%	34µM*	3%[57.1 µM]	6%[57.1 µM]	-19%
O=C(c1cccc(Cl)c1Cl)N(Cc1ccco1)Cc1cccs1	79µM*	·	·	13µM*	1%	·
Cc1ccc([N+](=O)[O-])cc1S(=O)(=O)N1CCC(C)CC1	2%	-2%	38µM*	17%[57.1 µM]	2%[57.1 µM]	-1%
CCc1c(C)sc(NC(=O)c2cc(C3CC3)on2)c1C#N	-11%	3%	?	5%[57.1 µM]	6%[57.1 µM]	0%
CC(C)(C)C(=O)/C(=C/c1ccncc1)n1cncn1	?	10%	-27%	18µM*	11%	35µM*
Cc1ccc(S(=O)(=O)c2ncccc2[N+](=O)[O-])cc1	?	15%	-25%	2µM*	-1%[57.1 µM]	-13%
COc1ccccc1/C=C/c1cnccn1	·	·	·	-13%	9%	·
Cc1cc(=O)oc2c(CN3CCOCC3)c(O)ccc12	-17%	-7%	-11%	56µM*	i	·
C=CCC(C)(O)c1cccc(C(F)(F)F)c1 (stereo not drawn)	-3%	·	·	·	·	-8%
CCCOC(=O)c1c(N)sc2c1CCC2	-13%	-4%	-29%	?	2%[57.1 µM]	50µM*
O=c1c2ccccc2[nH]c(=S)n1Cc1cccnc1	-19%	-1%	27µM*	16%[57.1 µM]	-3%	1%
CCC1(c2ccccc2)NC(=S)N(c2ccc(C)c(C)c2)N1 (stereo not drawn)	-27%	9%	-14%	4%[57.1 µM]	9%[57.1 µM]	8.9µM*
Cc1ccccc1OCC(O)Cn1c(SC(C)C)nc2c1c(=O)[nH]c(=O)n2C (stereo not drawn)	?	9%	30µM*	0%	-2%	56µM*
CC(C)CCn1nc(C(=O)OCC(=O)NC(C)c2ccccc2)c2ccccc2c1=O (stereo not drawn)	·	-28%	0%	·	·	·
Cc1cc(F)ccc1NC(=O)CCS(=O)(=O)c1ccc2c(c1)NC(=O)CO2	8%	5%	·	27%	2%[11.4 µM]	·
CCCCNC(=O)CN1CCN(c2ncc(NC(=O)c3ccc(Cl)cc3)cc2C(=O)O)CC1	4%	·	·	10%[57.1 µM]	1%[57.1 µM]	·
COc1cc(/C=N/n2c(-c3cc(C)[nH]n3)n[nH]c2=S)cc(OC)c1O	7%	7%	-8%	?	-8%	28µM*
CC(=O)Nc1cccc(NC(=S)Nc2ccc(F)cc2F)c1	-6%	3%	-17%	-9%[57.1 µM]	3%[57.1 µM]	40µM*
COc1ccc(Cl)cc1NC(=O)c1nnn(Cc2cccc(C(F)(F)F)c2)c1N	-22%	0%	·	44%	26%	·
COc1ccc(C(=O)NC(=S)NCc2ccccc2)cc1	?	0%	2%	22µM*	-8%	-3%
SMILES	VDR inh	IDH1 R132H inh	PLK1 PBD block	TrxR1 inh	TrxR1 substrate	Sfp inh
O=C(O)c1ccc(-c2ccc(/C=C3\NC(=O)N(Cc4ccc(Cl)cc4)C3=O)o2)cc1Cl	79µM*	-6%	15µM*	?	14%[57.1 µM]	20µM*
COCCn1c(-c2ccc(-c3ccc([N+](=O)[O-])cc3Br)o2)nc2c1c(=O)[nH]c(=O)n2CC(C)C	-3%	0%	-6%	-52%	-4%	28µM*
CC(C)(C)c1cc(OS(C)(=O)=O)ccc1O	3%	0%	?	11%[57.1 µM]	-4%	-22%
Fc1cccc(/C=N/Nc2nncc3ccccc23)c1	?	4%	21µM*	-2%	-9%	-9%
CCOc1ccc(-n2nc3ccc(NC(=O)Cc4ccccc4)cc3n2)cc1	22%	0%	·	-3%	5%	·
Nc1c(Cl)c(Cl)nc(C(=O)OCC(=O)NC2CCCCC2)c1Cl	-1%	5%	-5%	13%	6%	-1%
COc1ccc(-c2cc(C(F)(F)F)c(C#N)c(SCC(=O)Nc3ccc(F)cc3)n2)cc1	-15%	42%	·	17%	22%	·
CC(=O)N1CCC2(CC1)C(C#N)=C(N)Oc1c2sc2nc(C)cc(C)c12	1%	5%	-8%	-20%	-6%	-29%
